AC50 and activity, negative = inhibition data for 100 compounds are collected here from PubChem BioAssay AID1851 (National Center for Advancing Translational Sciences (NCATS), 2009).

Molecules are shown by their SMILES. In all, about 16,000 compounds went through this assay and about 2,600 (16%) were called active. Another 20% or so got no clear call; they are omitted. Calls follow the shape of the dose curve; as a rule, active = well fitted curve in the direction sought with a large enough effect; inconclusive = small, poorly fitted or top-dose-only effect, or effect the other way; inactive = no such curve, though single readings can be large or run the other way. Not all results are given here.

For orientation: AC50 means the midpoint of the concentration-response curve, whichever way the signal moves.
% is scaled to controls: 0 for no effect and ±100 for the full control effect.

The target of this assay is Cytochrome P450 2D6 (Homo sapiens) (UniProt P10635). The experiment in a line: Cytochrome panel assay with activity outcomes. To be noted: recombinant CYP, pro-luciferin dealkylation, luminescence, p450-cyp2d6; series mostly up to 57.1 µM.
Cytochrome P450 2D6 (Homo sapiens), sequence (P10635 whole entry, looked up): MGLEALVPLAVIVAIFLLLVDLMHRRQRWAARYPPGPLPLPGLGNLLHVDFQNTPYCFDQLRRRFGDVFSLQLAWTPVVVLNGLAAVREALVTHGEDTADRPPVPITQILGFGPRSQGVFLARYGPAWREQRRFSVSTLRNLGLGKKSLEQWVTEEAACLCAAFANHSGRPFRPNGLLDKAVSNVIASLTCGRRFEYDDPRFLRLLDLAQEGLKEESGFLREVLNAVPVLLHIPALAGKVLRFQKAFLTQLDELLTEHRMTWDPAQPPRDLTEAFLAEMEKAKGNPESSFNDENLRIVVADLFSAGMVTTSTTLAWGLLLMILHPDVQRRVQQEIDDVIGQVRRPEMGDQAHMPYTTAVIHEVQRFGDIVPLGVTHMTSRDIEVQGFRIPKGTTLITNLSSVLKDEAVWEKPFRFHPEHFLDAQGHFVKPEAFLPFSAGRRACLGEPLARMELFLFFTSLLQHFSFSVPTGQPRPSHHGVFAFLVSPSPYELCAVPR
Take `O=C(C1CCN(S(=O)(=O)c2cccc3cccnc23)CC1)N1CCN(c2ccccn2)CC1`: the AC50 entry was “inactive”.
Still for that read-out and setting: as for `CCOC(=O)c1ccc(NC(=O)C2(c3ccc(OC)cc3)CCOCC2)cc1`, the entry is “inactive”; as for `N[C@H](C(=O)O)c1cc(O)cc(O)c1`, “inactive”; as for `COCC(=O)N1CCC2(CC1)CN(C(=O)Nc1ccc(OC)cc1)C2`, “inactive”.
On to `Cc1nnc(N(C)C(=O)c2ccccn2)s1`, for which the AC50 result is “inactive”.
Same read-out and setting: as for `COCC(=O)N1CCC2(CCCN(C(=O)Nc3ccc(OC)cc3)C2)CC1`, the entry is “inactive”; as for `Clc1ccc2oc(-c3cccnc3)nc2c1`, “inactive”.
With `CCN1C(=O)[C@H]2[C@H]3[C@H](O)[C@H](O)C/C(=N/OC[C@@H](O)COCc4ccco4)[C@H]3CC[C@@H]2C1=O`, the activity, negative = inhibition was -6.12% [at 11.4 µM] (inactive).
Regarding `Cc1cc(C)c(S(=O)(=O)NNC(=O)C2CCN(Cc3ccccc3)CC2)c(C)c1`, the AC50 is 15.8 µM (active).
Consider `CCCCCCCNS(=O)(=O)c1cccc2c(Cl)cccc12`, for which the AC50 result is “inactive”.
For the compound `COc1cc(OC)c2nc(C)c3c(c2c1)N(c1ccc(O)cc1)CC3`, the AC50 was 3.16 µM (active).
Consider `O=C(O)C1=CCCNC1`, for which the AC50 entry is “inactive”.
As for `N[C@H](C(=O)N[C@@H]1C(=O)N2C(C(=O)O)=C(Cl)CS[C@@H]12)c1ccccc1`, the AC50 entry was “inactive”.
`NS(=O)(=O)c1ccc(N=Nc2nc3[nH]c(=O)[nH]c(=O)c3[nH]2)cc1`: the activity, negative = inhibition was 15.1% [at 11.4 µM] (inactive).
Take `Cn1c(=O)c2c(ncn2CCO)n(C)c1=O`: the activity, negative = inhibition was -0.742% [at 25.6 µM] (inactive).
In the case of `Cc1c2c(nc3c(C(=O)NC4CCCC4)cnn13)CCCC2`, the AC50 entry was “inactive”.
`N#CCCSC(=S)[C@H]1CCCC1=N`: the activity, negative = inhibition was -9.64% [at 11.4 µM] (inactive).
As to `Cc1cc(=O)oc(C)c1C(=O)NCc1cccnc1`, the AC50 result is “inactive”.
The same measure, in the same setting: as for `Cc1nnc(-c2cnn(-c3ccccc3)c2N)n1Cc1ccccc1`, the entry is “inactive”.
The same measure, in the same setting: as for `Cc1cc(C(=O)CSc2nnc(N)s2)c(C)n1CCc1ccc(F)cc1`, the figure is 7.08 µM (active).
The same measure, in the same setting: next, `CC(=O)N1CCN(C(=O)CC2OC(=O)c3ccccc32)CC1` (stereo not given): “inactive”.
Regarding `Cc1ccc(NC(=O)CC2CS(=O)(=O)CC2CC(=O)Nc2ccc(C)c(C)c2)cc1C` (stereo not given), the AC50 entry was “inactive”.
Regarding `NCCNC(=O)c1ccc(Cl)cc1`, the AC50 entry was “inactive”.
On to `NC(=O)c1csc(-c2ccc(CO)o2)n1`, for which the activity, negative = inhibition is 0.271% [at 11.4 µM] (inactive).
As to `Cc1cc2cc(CNC(=O)CC(C)C)ccc2n1C`, the AC50 entry was “inactive”.
Same read-out and setting: as for `Cc1cc(C)nc(NC(=O)CCCC(=O)O)c1`, the entry is “inactive”.
As to `CC(=O)C=NCC(=O)O`, the activity, negative = inhibition was -2.95% [at 11.4 µM] (inactive).
On to `O=C(c1cccc(F)c1)N1CCC2(CCCN(Cc3nccs3)C2)CC1`, for which the AC50 entry is “inactive”.
In the case of `O=C1C2=C(Nc3cc([N+](=O)[O-])ccc3N2)O[C@@H]1c1c[nH]c2ccc(COc3ccccc3)cc12`, the activity, negative = inhibition is 5.7% [at 11.4 µM] (inactive).
In the case of `CSc1ccc2c(c1)N(CCCN(C)C)c1ccccc1S2`, the AC50 is 0.501 µM (active).
As to `CC(=O)OC[C@@H]1O[C@H](C/C=N\OC[C@@H](C)[C@H](OCc2ccccc2)C(C)C)C=C[C@@H]1OC(C)=O`, the activity, negative = inhibition is -1.74% [at 11.4 µM] (inactive).
Consider `O=C(O)CCC(=O)N1CCC[C@H]1C(=O)O`, for which the AC50 result was “inactive”.
For `Nc1ccccc1CCCC(=O)O`, the activity, negative = inhibition is -8.09% [at 11.4 µM] (inactive).
For `CCOC(=O)N/N=C1/C[C@@H](O)[C@@H](O)[C@@H]2[C@@H]3C(=O)N(Cc4ccccc4)C(=O)[C@H]3CC[C@H]12`, the activity, negative = inhibition is 9.96% [at 11.4 µM] (inactive).
Turning to `O=C(O)c1cccc2cccc(-c3cccc4cccc(C(=O)O)c34)c12`, the activity, negative = inhibition is -12.7% [at 11.4 µM] (inactive).
`N=c1nc(N2CCCCC2)cc(N)n1O`: the AC50 entry was “inactive”.
Still for that read-out and setting: next, `O=C(/C=C\c1ccc(O)c(O)c1)O[C@@H](Cc1ccc(O)c(O)c1)C(=O)O`: “inactive”; `Cc1nc2ccc3nc(NC(=O)c4ccc(S(=O)(=O)N5CCOCC5)cc4)sc3c2s1`: “inactive”.
On the same count and under the same terms, as for `COc1cccc(-c2nc(CS(=O)(=O)CC(=O)NCCCOC(C)C)c(C)o2)c1`, the entry is “inactive”.
`CS(=O)(=O)N1CCN(c2ccc([N+](=O)[O-])c(NCc3ccccc3)c2)CC1`: the AC50 result is “inactive”.
As for `COc1ccc(NC(=O)N2CC[C@@]3(CCCN(C(=O)c4cccn4C)C3)C2)cc1`, the AC50 result was “inactive”.
As for `O=C(Nc1nnc(SCc2ccc(Cl)cc2)s1)c1ccco1`, the AC50 result is “inactive”.
Still for that read-out and setting: as for `C/C(=N/NC(=O)Cc1cccn1C)c1ccccc1`, the entry is “inactive”.
Regarding `COc1ccc2[nH]cc(CCNc3ncnc4ccc(-c5cccnc5)cc34)c2c1`, the AC50 was 7.94 µM (active).
`Cc1ccc(C(=O)c2c[nH]c(C(=O)NCCCN3CCOCC3)c2)cc1`: the AC50 entry was “inactive”.
In the case of `CC(C)c1ccc(NC(=O)N(CCc2nc3ccccc3[nH]2)C2CCCC2)cc1`, the AC50 is 2.51 µM (active).
Still for that read-out and setting: as for `CCN[C@@H]1C[C@H](C)S(=O)(=O)c2sc(S(N)(=O)=O)cc21`, the entry is “inactive”.
On to `Cc1ccccc1-c1cc(C(=O)Nc2nc3c(s2)CCCC3)c2ccccc2n1`, for which the AC50 entry was “inactive”.
With `CC[C@@]1(O)C(=O)COc2c1cc1n(c2=O)Cc2c-1nc1cccc(C(C)C)c1c2[Si](C)(C)C`, the AC50 result is “inactive”.
Regarding `CCn1cc(C(=O)O)c(=O)c2cnc(N3CCNCC3)nc21`, the AC50 result is “inactive”.
For the compound `CC(NC(=O)c1ccccc1)c1nc2ccccc2n1Cc1ccccc1F` (stereo not given), the AC50 was 14.1 µM (active).
Consider `OC(COCC1COc2ccccc2O1)CN1CCN(c2ccccc2F)CC1` (stereo not given), for which the AC50 is 2.24 µM (active).
On the same count and under the same terms, as for `CC(C)NC[C@@H](O)COc1ccc(CCOCC2CC2)cc1`, the entry is “inactive”; as for `CCNc1ncc2nc(-c3cc(F)cc(F)c3)c(=O)n(CCOC)c2n1`, 0.316 µM (active); as for `O=C(CCS(=O)(=O)c1cccc2nsnc12)NC1CCCCC1`, “inactive”.
Still for that read-out and setting: next, `CC(C)c1ccc(O)c(NC(=O)c2ncn[nH]2)c1`: “inactive”; `CCc1nnc(NC(=O)CSc2nc3cc4c(cc3cc2C)OCCO4)s1`: “inactive”; `CCn1c(COc2ccc(C)cc2)nnc1SCc1ccc(C#N)cc1`: “inactive”.
On to `COc1ccccc1C(=O)NC(=S)N1CCCc2ccccc21`, for which the AC50 result was “inactive”.
Regarding `CC(C)NC(=O)N1CCCC2(CCN(C(=O)c3cc(C(F)(F)F)cc(C(F)(F)F)c3)CC2)C1`, the AC50 result was “inactive”.
Take `COc1ccccc1-c1nc(NCCNC(C)=O)c2ccccc2n1`: the AC50 is 6.31 µM (active).
`S=c1[nH]nc(CCc2ccccc2)n1Cc1ccccc1`: the AC50 result was “inactive”.
Same read-out and setting: as for `COc1ccc(OC)c(C2CC(=O)C3=C(C2)NC(=O)CC3c2ccc(O)c(OC)c2)c1` (stereo not given), the entry is “inactive”.
Still for that read-out and setting: as for `COC(=O)c1ccccc1NC(=O)CSc1nnc(C(CO)NC(=O)c2ccccc2Cl)n1C` (stereo not given), the entry is “inactive”.
As for `N[C@@](CC(=O)O)(Cc1ccccc1)C(=O)O`, the activity, negative = inhibition was 7.77% [at 11.4 µM] (inactive).
Regarding `Cc1ccc(Cn2cnc3c(nnn3Cc3ccc(Cl)cc3)c2=O)cc1`, the AC50 result was “inactive”.
As to `CCCn1nc2cc(C(=O)NCCCCc3ccccc3)ccc2c1OCC`, the AC50 is 7.94 µM (active).
The same measure, in the same setting: next, `O=C(N/N=C\c1cn(-c2ccccc2)nc1-c1ccccc1)c1ccc(Br)o1`: “inactive”; `c1ccc(-c2ccc(C3=Nn4c(Cn5nnc6ccccc65)nnc4SC3)cc2)cc1`: “inactive”; `CC(C)=CC(=O)OCC(=O)Nc1ncc(Cl)c(C)c1Cl`: “inactive”.
Same read-out and setting: next, `CCOc1ccc2nc(C)cc(Nc3ccc4c(c3)OCCO4)c2c1`: 1.58 µM (active); `Cc1ccc(=O)n(-c2ccccc2)c1`: “inactive”.
On to `N#Cc1cccc(-c2nc3cnc(N4CCNCC4)nc3n(C3CC3)c2=O)c1`, for which the AC50 entry is “inactive”.
As for `O=C1C2Sc3[nH]c(=O)sc3C(c3ccccc3)C2C(=O)N1c1ccccc1` (stereo not given), the AC50 entry is “inactive”.
On to `COCCNc1nc(-c2cccc(OC)c2)nc2ccccc12`, for which the AC50 was 20 µM (active).
Same read-out and setting: next, `COC(=O)N1CCC[C@@]2(CCN(C(c3ccccc3)c3ccccc3)C2)C1`: 2 µM (active); `CCN(CC)C(=O)C1CC(=O)N(c2ccc(OC)cc2)C1c1ccc(OC)cc1` (stereo not given): “inactive”.
With `Cc1ccc(CNC(=O)Cc2csc(Nc3nc(=S)[nH]c4ccccc34)n2)cc1`, the AC50 result was “inactive”.
For the compound `O=C(N[C@@H](c1ccccc1)[C@@H]1C[C@H]1C(=O)O)OCc1ccccc1`, the AC50 result was “inactive”.
Same read-out and setting: as for `CCC(=O)n1nc(-c2ccc(OC)cc2)nc1N`, the entry is “inactive”; as for `Cc1cc(C)n(-c2nc(SCCN(C)C)c3c4c(sc3n2)CCCC4)n1`, 0.794 µM (active); as for `CCOC(=O)C1CN(S(=O)(=O)c2cccc(C(F)(F)F)c2)c2cc(CC(=O)OC)ccc2O1` (stereo not given), “inactive”.
For the compound `Cc1cc(=Nc2ccc3c(c2)c(N)cc(C)[n+]3C)nc(N)n1C`, the activity, negative = inhibition is 2.81% [at 11.4 µM] (inactive).
Take `COc1ccc(-c2nc3cnc(Nc4cccc(OC)c4)nc3n(CCC#N)c2=O)cc1`: the AC50 result was “inactive”.
Still for that read-out and setting: as for `CC(=O)c1c(C)nc(-c2ccccc2)n1O`, the entry is “inactive”; as for `CCOC(=O)c1c(NC(=O)Cn2nc([N+](=O)[O-])c(Br)c2C)sc2c1CCC(C)C2` (stereo not given), “inactive”; as for `Cc1nn(-c2ccc(F)cc2)c(Cl)c1/C=C(\CCC(=O)O)c1nc2ccccc2s1`, “inactive”.
Same read-out and setting: next, `COc1cccc2c(=O)c(C(=O)NCc3cccs3)c[nH]c12`: 12.6 µM (active).
On to `CCOc1ccc(-c2cc(CCCC(=O)Nc3cc(OC)ccc3OC)no2)cc1`, for which the AC50 entry was “inactive”.
Still for that read-out and setting: as for `O=C1C(=O)N(Cc2ccc(Cl)c(Cl)c2)c2ccccc21`, the figure is 3.98 µM (active); as for `CC(C)OP(=O)(OC(C)C)C(NC(=O)c1ccc(Br)cc1)c1ccccc1` (stereo not given), “inactive”.
Same read-out and setting: next, `CCOC(=O)c1c(-c2ccc(OC)cc2)csc1NC(=O)CCN1C(=O)c2ccccc2C1=O`: “inactive”; `Cc1cccc(NC(NC(=O)c2cccnc2)C(Cl)(Cl)Cl)c1` (stereo not given): “inactive”.
Same read-out and setting: next, `C[C@@]12CC[C@@H]3c4ccc(O)cc4CC[C@H]3[C@H]1CC[C@H]2O`: “inactive”.
As to `COc1ccccc1-n1c(SCC(=O)N2CCCC2)nc2cccnc21`, the AC50 entry was “inactive”.
On the same count and under the same terms, next, `COC(=O)N1CCC2(CCCN(Cc3ccccc3)C2)CC1`: 10 µM (active).
Turning to `O=c1cnc2cnc(Oc3ccccc3)nc2n1C1CC1`, the AC50 result is “inactive”.
Still for that read-out and setting: as for `C/C(=N\O)c1ccc2[nH]ccc2c1`, the entry is “inactive”.
For the compound `COCCNC(=O)/C(C#N)=C/c1ccc(-c2ccc(OC)cc2[N+](=O)[O-])o1`, the AC50 entry is “inactive”.
Same read-out and setting: as for `CCN(CC)C(=O)CSc1nnc(C2CCCCC2)o1`, the entry is “inactive”.
